In PubChem BioAssay (NCI):
Values joined by “and” are separate entries in the source; they are usually repeats but may differ in a detail not shown here. Equal values may be shown once. About 79,000 compounds went through this panel and 15% of them were active in at least one assay; those are over-represented in the sample as a whole. More than one record can exist for a structure, and the calls need not agree. Active and inactive are the calls of the source. Rule as the data show it: active = growth inhibition above about 70%; inactive = the rest.

Key:
[1] = NCI Yeast Anticancer Drug Screen. Data for the rad52 strain (AID 147);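 also: 0% = growth of vehicle-treated control cultures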; conditions: S. cerevisiae rad52 mutant growth inhibition, stronger effect = higher value
How it was run: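 The repair-mutant yeast strain was incubated with compounds, then growth was read and inhibition derived relative to vehicle.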

[2] = NCI Yeast Anticancer Drug Screen. Data for the wt1 strain (AID 149);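 also: 0% = growth of vehicle-treated wt1 cultures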; conditions: S. cerevisiae wt1 strain (SPY 50644) growth inhibition, stronger effect = higher value
How it was run: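 The wt1 strain was treated with compounds, and growth was compared with vehicle-treated cultures to give inhibition.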

[3] = NCI Yeast Anticancer Drug Screen. Data for the rad50EPP+ strain (AID 151);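 also: 0% = growth of vehicle-treated control cultures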; conditions: S. cerevisiae rad50 mutant strain, stronger effect = higher value
How it was run: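 Vehicle-normalised growth inhibition; rad50EPP+ yeast strain, altered in DNA damage repair, compound-treated.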

[4] = NCI Yeast Anticancer Drug Screen. Data for the mgt1 strain (AID 153); conditions: S. cerevisiae mgt1 mutant growth inhibition, stronger effect = higher value
How it was run: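 Vehicle-normalized growth inhibition is determined in mgt1 yeast, a strain selected for a defined alteration in DNA repair or cell cycle control.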

[5] = NCI Yeast Anticancer Drug Screen. Data for the rad50 strain (AID 155);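 also: 0% = growth of vehicle-only cultures of the same strain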; conditions: S. cerevisiae rad50 strain growth inhibition, stronger effect = higher value
How it was run: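 Cells are treated with compound, grown, and their growth is then scored against vehicle-only cultures of the same repair-deficient yeast strain.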

[6] = NCI Yeast Anticancer Drug Screen. Data for the mec2-1 strain (AID 157); conditions: S. cerevisiae mec2-1 strain, stronger effect = higher value
How it was run: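 Mutant yeast (mec2-1) grown with compound; growth inhibition relative to vehicle control reported.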

[7] = NCI Yeast Anticancer Drug Screen. Data for the rad14 strain (AID 159);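 also: 0% = growth of vehicle-treated control cultures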; conditions: S. cerevisiae rad14 strain growth inhibition, stronger effect = higher value
How it was run: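 Readout: yeast growth inhibition, referenced to vehicle-only cultures. Strain bears a defined alteration in DNA damage repair.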

[8] = NCI Yeast Anticancer Drug Screen. Data for the sgs1 mgt1 strain (AID 161);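 also: 0% = growth of cultures given vehicle only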; conditions: S. cerevisiae sgs1 mgt1 strain, stronger effect = higher value
How it was run: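 This yeast growth screen uses a strain with defined DNA-repair lesions; compound-treated growth is compared with vehicle-treated growth.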

[9] = NCI Yeast Anticancer Drug Screen. Data for the CLN2oe strain (AID 163);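 also: 0% = growth of vehicle-only control cultures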; conditions: S. cerevisiae CLN2oe strain, stronger effect = higher value
How it was run: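 Compounds are applied to yeast harbouring a defined cell-cycle control change; reduced growth compared with vehicle-treated controls gives the value.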

[10] = NCI Yeast Anticancer Drug Screen. Data for the cln2 rad14 strain (AID 165);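 also: 0% = growth equal to vehicle treated cultures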; conditions: S. cerevisiae cln2 rad14 strain, stronger effect = higher value
How it was run: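 Readout is yeast growth inhibition versus vehicle-treated controls, using a strain with cln2 and rad14 alterations exposed to compound.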

[11] = NCI Yeast Anticancer Drug Screen. Data for the bub3 strain (AID 167); conditions: S. cerevisiae bub3 mutant strain, stronger effect = higher value
How it was run: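 Part of a panel of yeast mutants defective in DNA damage repair or cell cycle regulation. Each strain is grown with compound, and inhibition is calculated relative to solvent-treated cultures.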

[12] = NCI Yeast Anticancer Drug Screen. Data for the wt2 strain (AID 169);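 also: 0% = growth of vehicle-treated yeast cultures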; conditions: S. cerevisiae wt2 strain growth inhibition, stronger effect = higher value
How it was run: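 Against vehicle-treated controls, the growth of yeast exposed to each compound was compared, and the inhibition was recorded.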

[13] = NCI Yeast Anticancer Drug Screen. Data for the mlh1 strain (AID 171);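 also: 0% = growth of vehicle-treated control cultures of the same strain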; conditions: S. cerevisiae mlh1 strain growth inhibition, stronger effect = higher value
How it was run: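 Measured: yeast growth. Reference: vehicle-treated controls. Organism: strain with a defined alteration affecting DNA damage repair or cell cycle control, treated with compound.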

[14] = NCI Yeast Anticancer Drug Screen. Data for the sgs1 strain (AID 173);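 also: 0% = growth of vehicle-only control cultures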; conditions: S. cerevisiae sgs1 mutant, stronger effect = higher value
How it was run: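 Each compound was added to cultures of the altered yeast strain. Growth was recorded, and inhibition was derived by comparison with vehicle controls.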

[15] = NCI Yeast Anticancer Drug Screen. Data for the mlh1 rad18 strain (AID 175); conditions: S. cerevisiae mlh1 rad18 strain growth inhibition, stronger effect = higher value
How it was run: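 Genetically defined yeast (DNA repair-deficient) exposed to compounds; growth inhibition determined relative to vehicle.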

[16] = NCI Yeast Anticancer Drug Screen. Data for the rad18 strain (AID 177); conditions: S. cerevisiae rad18 mutant growth inhibition, stronger effect = higher value
How it was run: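 Vehicle-treated cultures served as the baseline for scoring compound-induced growth inhibition in DNA-repair-mutant yeast.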

[17] = at 5.0 µM (retest, dose inferred, filed as 0.5)
[18] = at 50.0 µM (retest, dose inferred, filed as 5.0)

Measured: growth inhibition

CC1CC(Br)C(=O)O1 (stereo unspecified)
inactive: [1]; at 1.2 µM -27% | [1]; at 3.7 µM -35% | [1]; at 11.0 µM -18% | [2]; at 1.2 µM -48% | [2]; at 3.7 µM -49% | [2]; at 11.0 µM -22% | [2]; at 33.0 µM 67% | [3]; at 1.2 µM 12% | [3]; at 3.7 µM 11% | [3]; at 11.0 µM 34% | [4]; at 1.2 µM -52% | [4]; at 3.7 µM -49% | [4]; at 11.0 µM -24% | [4]; at 33.0 µM 69% | [5]; at 1.2 µM -67% | [5]; at 3.7 µM -55% | [5]; [17] -14% | [5]; at 11.0 µM -34% | [6]; at 1.2 µM -30% | [6]; at 3.7 µM -18% | [6]; [17] 1% | [6]; at 11.0 µM 31% | [7]; at 1.2 µM -49% | [7]; at 3.7 µM -42% | [7]; at 11.0 µM -30% | [7]; at 33.0 µM 58% | [8]; [17] 9% | [9]; at 1.2 µM -44% | [9]; at 3.7 µM -44% | [9]; at 11.0 µM -13% | [10]; [17] 39% | [11]; at 1.2 µM 8% | [11]; at 3.7 µM 22% | [11]; [17] 44% | [12]; at 1.2 µM -52% | [12]; at 3.7 µM -40% | [12]; at 11.0 µM -25% | [12]; at 33.0 µM 30% | [13]; at 1.2 µM -54% | [13]; at 3.7 µM -51% | [13]; at 11.0 µM -18% | [14]; at 1.2 µM -41% | [14]; at 3.7 µM -40% | [14]; at 11.0 µM -31% | [14]; at 33.0 µM 68% | [15]; [17] -9% | [16]; at 1.2 µM -57% | [16]; at 3.7 µM -50% | [16]; at 11.0 µM -28% | [16]; at 33.0 µM 69%
active: [1]; at 33.0 µM 89% | [1]; at 100.0 µM 92% | [2]; at 100.0 µM 88% | [3]; at 33.0 µM 88% | [3]; at 100.0 µM 89% | [4]; at 100.0 µM 86% | [5]; at 33.0 µM 74% | [5]; [18] 95% | [5]; at 50.0 µM 86.7% | [5]; at 100.0 µM 89% | [6]; at 33.0 µM 95% | [6]; [18] 98% | [6]; at 50.0 µM 92.2% | [6]; at 100.0 µM 95% | [7]; at 100.0 µM 85% | [8]; [18] 77% | [8]; at 50.0 µM 87.8% | [9]; at 33.0 µM 95% | [9]; at 100.0 µM 96% | [10]; [18] 86% | [10]; at 50.0 µM 84.8% | [11]; at 11.0 µM 74% | [11]; at 33.0 µM 96% | [11]; [18] 98% | [11]; at 50.0 µM 88.5% | [11]; at 100.0 µM 97% | [12]; at 100.0 µM 86% | [13]; at 33.0 µM 79% | [13]; at 100.0 µM 90% | [14]; at 100.0 µM 88% | [15]; [18] 97% | [15]; at 50.0 µM 83.8% | [16]; at 100.0 µM 88%

C/C(=N\O)c1ccc2ccc3ccccc3c2c1
93.7% (active) and 7.85% (inactive): [6]; at 50.0 µM
77.6% (active) and 30.2% (inactive): [10]; at 50.0 µM
inactive: [1]; at 1.2 µM -2% | [1]; at 3.7 µM 11% | [1]; at 11.0 µM 49% | [2]; at 1.2 µM -4% | [2]; at 3.7 µM -5% | [2]; at 11.0 µM -9% | [2]; at 33.0 µM 7% | [3]; at 1.2 µM 12% | [3]; at 3.7 µM 35% | [4]; at 1.2 µM 1% | [4]; at 3.7 µM 0% | [4]; at 11.0 µM 2% | [4]; at 33.0 µM 37% | [5]; at 1.2 µM 4% | [5]; at 3.7 µM 12% | [5]; [17] -142% and 7% | [5]; at 11.0 µM 68% | [6]; at 1.2 µM 0% | [6]; at 3.7 µM 1% | [6]; [17] -43% and -1% | [6]; at 11.0 µM 15% | [6]; at 33.0 µM 30% | [6]; [18] -2% and 31% | [7]; at 1.2 µM 2% | [7]; at 3.7 µM 12% | [7]; at 11.0 µM 22% | [7]; at 33.0 µM 41% | [8]; [17] -60% and 0% | [8]; [18] 53% and 65% | [9]; at 1.2 µM -1% | [9]; at 3.7 µM 2% | [9]; at 11.0 µM 6% | [9]; at 33.0 µM 28% | [10]; [17] -49% and -8% | [10]; [18] 12% and 31% | [11]; at 1.2 µM 4% | [11]; at 3.7 µM 3% | [11]; [17] -50% and 1% | [11]; at 11.0 µM 29% | [12]; at 1.2 µM -1% | [12]; at 3.7 µM -1% | [12]; at 11.0 µM 0% | [12]; at 33.0 µM 35% | [13]; at 1.2 µM 3% | [13]; at 3.7 µM -3% | [13]; at 11.0 µM 7% | [13]; at 33.0 µM 61% | [14]; at 1.2 µM -2% | [14]; at 3.7 µM -3% | [14]; at 11.0 µM 33% | [15]; [17] -113% and 3% | [16]; at 1.2 µM 5% | [16]; at 3.7 µM 13% | [16]; at 11.0 µM 52%
85% (active) and 65% (inactive): [5]; [18]
active: [1]; at 33.0 µM 95% | [1]; at 100.0 µM 95% | [2]; at 100.0 µM 93% | [3]; at 11.0 µM 74% | [3]; at 33.0 µM 90% | [3]; at 100.0 µM 94% | [4]; at 100.0 µM 94% | [5]; at 33.0 µM 95% | [5]; at 50.0 µM 96.3% and 78.3% | [5]; at 100.0 µM 97% | [6]; at 100.0 µM 94% | [7]; at 100.0 µM 94% | [8]; at 50.0 µM 93.1% and 80.3% | [9]; at 100.0 µM 87% | [11]; at 33.0 µM 78% | [11]; [18] 72% | [11]; at 100.0 µM 94% | [12]; at 100.0 µM 92% | [13]; at 100.0 µM 90% | [14]; at 33.0 µM 80% | [14]; at 100.0 µM 95% | [15]; at 50.0 µM 96.2% and 82.8% | [16]; at 33.0 µM 92% | [16]; at 100.0 µM 94%
94.5% (active) and 56.8% (inactive): [11]; at 50.0 µM
75% (active) and 64% (inactive): [15]; [18]
